The values below come from PubChem BioAssay (NCATS).

For assay [1], the target named is Aldehyde dehydrogenase, mitochondrial (Homo sapiens) (UniProt P05091). In words: qHTS for Inhibitors of the Aldehyde Dehydrogenase Family (ALDH2) Primary screen (AID 2061308; also: nearly all actives have a fitted effect of over 55% in size). (In general: qHTS replaces the single test concentration by a dilution series.)
The target of assay [2] is Retinaldehyde dehydrogenase 3 (Homo sapiens) (UniProt P47895). In words: qHTS for Inhibitors of the Aldehyde Dehydrogenase Family (ALDH1A3) Confirmatory screens (AID 2061311). Also: nearly all actives have a fitted effect of over 60% in size. Also: potency is read from the fitted curve at half-maximal effect.
The target of assay [3] is Retinal dehydrogenase 2 (Homo sapiens) (UniProt O94788). As to the kind of experiment: qHTS for Inhibitors of the Aldehyde Dehydrogenase Family (ALDH1A2) Confirmation screens (AID 2061314). Also: potency is read from the fitted curve at half-maximal effect; nearly all actives have a fitted effect of over 65% in size.
Assay [4] has as its target Retinaldehyde dehydrogenase 3 (Homo sapiens) (UniProt P47895). As to the kind of experiment: qHTS for Inhibitors of the Aldehyde Dehydrogenase Family (ALDH1A3) Primary screen (AID 2061315).
Assay [5] addresses Aldehyde dehydrogenase 1A1 (Homo sapiens) (UniProt P00352). As to the kind of experiment: qHTS for Inhibitors of the Aldehyde Dehydrogenase Family (ALDH1A1) Confirmatory screens (AID 2061316). Also: nearly all actives have a fitted effect of over 65% in size.

Structures are written as SMILES. Records with an inconclusive call do not appear. The source made the active and inactive calls. Calls follow the shape of the dose curve; as a rule, active = well fitted curve in the direction sought with a large enough effect; inconclusive = small, poorly fitted or top-dose-only effect, or another doubt; inactive = no such curve, though single readings can be large; an effect the other way counts as inactive or inconclusive.

`Cc1ccc(S(=O)(=O)Nc2cccc3ccc[n+](C)c23)cc1`: the Potency entry in assay [1] and in assay [4] was “inactive” each time. Also, the Potency was 10.1 µM (active) in assay [2] and 25.2 µM (active) in assay [3].
Turning to `CN1CCN(c2ccc(NC(=O)c3cccs3)cn2)CC1`, the Potency result in assay [1] and in assay [4] was “inactive” throughout. In addition, the Potency is 22.5 µM (active) in assay [2] and 12.7 µM (active) in assay [3].
Regarding `O=C(O)c1ccc(O)c2ncc(NC3CCNC3)cc12` (stereo unspecified), the Potency result in assay [1], in assay [2], in assay [4] and in assay [5] was “inactive” throughout. Moreover, the Potency in assay [3] was 3.57 µM (active).
With `CNS(=O)(=O)c1ccc(Cc2c(-c3cccc(-c4ccccc4)c3)[nH]n(-c3nc(C(=O)O)cs3)c2=O)cc1`, the Potency entry in assay [1] and in assay [4] was “inactive” each time. The Potency in assay [2] is 4 µM (active).
